High-throughput results from PubChem BioAssay.
The list is not random: actives were taken first. Their share in the collection is about 2.2%.
IEC-6 tox – kills IEC-6 intestinal cells in KLF5 counter-screen | AID 1825 | inhibition, % at 5 µM | IEC-6 cytotoxicity, luminescence viability | 290,000 tested, 0.78% active;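 note: 0% = plate median of test compound wells and 100% = cytotoxic reference compound wells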
APP transl inh – APP translation inhibition. SH-SY5Y APP 5'UTR-luciferase reporter, luminescence. inhibition, % at 2 µM. 190,000 tested, 0.82% active;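 active = inhibition above a set limit, derived from the sample mean plus 3 SD, cut at about 45% in these data; inconclusive = one replicate passes the limit while the other fails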
BaF3 parental – parental Ba/F3 viability inhibition as JAK2V617F counter-screen; CellTiter-Glo ATP luminescence; inhibition, % at 5.6 µM; 220,000 tested, 1.1% active; AID 1486;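 active = inhibition above a per-campaign cutoff, the mean inhibition of all tested compounds plus 3 SD, cut at about 27% in these data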;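 note: 0% = DMSO wells and 100% = JAK Inhibitor I control wells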
KLF5 inhibitor – kruppel-like factor 5 inhibition; 290,000 tested, 0.23% active; AID 1700; inhibition, % at 5 µM; DLD-1 KLF5 promoter-luciferase reporter, luminescence;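 active = inhibition above a per-plate limit of that plate's mean compound inhibition plus 3 SD, cut at about 60% in these data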;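 note: 0% = DMSO wells and 100% = LY294002 at 200 µM; higher means less KLF5 promoter-driven luciferase light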
aSyn UTR inh – 5' untranslated region of α-synuclein, MLPCN primary screen; alpha-synuclein 5'UTR reporter, inhibitor activity; inhibition, % (tested at 7.5 µM); 300,000 tested, 0.82% active; in the data active = inhibition above about 60%; inconclusive = no clear call, values can overlap the other calls;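 note: H4 neuroglioblastoma cells stably carrying SNCA 5'UTR luciferase fusion; 0% = DMSO wells and 100% = positive control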
Ba/F3 V617F tox – reduce viability of Ba/F3 cells dependent on JAK2V617F; 220,000 tested, 1.1% active; Ba/F3 EpoR-JAK2V617F viability, ATP luminescence; AID 1446; inhibition, % at 5.6 µM;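 active = inhibition above the campaign mean plus 3 SD over all tested compounds, cut at about 24% in these data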;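 note: cytokine-independent growth of Ba/F3 cells driven by EpoR plus mutant JAK2; 0% = DMSO-treated cells and 100% = JAK inhibitor I control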
IEC-6 tox confirm – IEC-6 cytotoxicity, confirmation assay; shares compounds with IEC-6 tox; IEC-6 rat intestinal epithelial viability, luminescence; inhibition, % at 5 µM; 1,900 tested, 63% active;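 note: 0% = vehicle and 100% = reference cytotoxic drug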
Active calls of the source: *; ? = inconclusive; nt = no result shown. Cut-off read from the data, not from the text of the source, unless noted: active = inhibition above about 22%; inactive = the rest.

SMILES | IEC-6 tox | APP transl inh | BaF3 parental | KLF5 inhibitor | aSyn UTR inh | Ba/F3 V617F tox | IEC-6 tox confirm
Cc1ccc(S(=O)(=O)N2CCCCC2)cc1NC(=O)C1CCCO1 (configuration not stated) | 0 | 17 | 6 | 0 | 0 | 1 | nt
Cc1ccc(C(=O)Nc2ccn(Cc3ccc(F)cc3)n2)o1 | 74* | -6 | 2 | -44 | -65 | 23 | 9
CCN1CCN(CCCNC(=O)CCC(=O)N2CCOc3ccc(Cl)cc32)CC1 | -2 | nt | nt | 0 | -9 | nt | nt
COc1cc(C(=O)NCCc2ccc(S(=O)(=O)N3CCCC3)cc2)cc(OC)c1OC | -2 | 18 | 2 | 8 | 10 | -4 | nt
Cc1cccc(/C=C(\c2nc3ccccc3[nH]2)S(=O)(=O)c2ccccc2)c1 | 25* | 12 | 5 | -7 | -118 | 1 | 32*
COc1ccc(-c2cc(C)no2)cc1S(=O)(=O)N(C)c1ccc(C)cc1 | 28* | nt | nt | 23 | -9 | nt | 25*
NC(=S)N/N=C/c1cccc(O)c1O | -5 | -7 | 8 | -18 | -94 | 1 | nt
O=C(NCCOc1ccccc1F)c1cc([N+](=O)[O-])ccc1N1CCOCC1 | 49* | nt | nt | 43 | -36 | nt | 41*
CCC(CC)C(=O)Nc1ccc(C(=O)c2ccccc2)cc1 | 1 | -27 | 4 | -49 | 2 | -1 | nt
Cc1cccc(CSc2cccc3cccnc23)c1 | 32* | 35 | -2 | -48 | -103 | 6 | 37*
COc1cccc(-n2c(-c3cccc(S(=O)(=O)N(C)C)c3)n[nH]c2=S)c1 | 3 | -8 | 5 | -11 | 24 | 1 | nt
Cc1cc(C)cc(OCC(=O)N(Cc2ccc(N(C)C)cc2)C2CCS(=O)(=O)C2)c1 (configuration not stated) | 2 | nt | 1 | -22 | 0 | -4 | nt
O=C1c2ccccc2C(=O)N1C/C=C/c1ccccc1 | -4 | 6 | 8 | 1 | -8 | 5 | nt
COc1ccc(CC(=O)N2N=C(c3ccncc3)CC2(O)C(F)(F)F)cc1 (configuration not stated) | 24* | 2 | 25 | 28 | -30 | 5 | 30*
CSCCOC(=O)c1[nH]c2c(c1C)C(=O)CC(c1ccco1)C2 (configuration not stated) | 74* | 95* | 73* | 59 | 33 | 72* | 48*
O=c1cnn(Cc2ccc(F)cc2)c2ccccc12 | 4 | nt | nt | 7 | 7 | nt | nt
CCn1cc(C(=O)N[C@H](C(=O)NCCCN2CCOCC2)C(C)C)c(=O)c2cc3c(cc21)OCO3 | -2 | nt | nt | -18 | 5 | nt | nt
CCOc1ccc(-c2cc(C(=O)N/N=C/c3cccnc3)c3ccccc3n2)cc1 | 66* | nt | nt | 5 | 16 | nt | 45*
CN(C)C(CNC(=O)Cc1cccc(C(F)(F)F)c1)c1ccco1 (configuration not stated) | 2 | -18 | 8 | -7 | 9 | 3 | nt
O=C(Nc1ccc2c(c1)OCCO2)c1cc(F)c(F)cc1Cl | -2 | nt | nt | -104 | -195 | nt | nt
COC(=O)c1sc(NC(=O)CSc2nnnn2C)nc1C | -4 | nt | nt | -145 | -73 | nt | nt
Cc1ccc(Nc2nc(=O)c3cccnc3s2)c(Br)c1 | 65* | nt | 48* | 15 | 42 | 51* | 42*
COc1ccc(C2C(C#N)=C(C)NC3=C2C(=O)c2ccccc23)cc1 (configuration not stated) | -4 | 5 | 1 | 15 | 8 | -3 | nt
COc1cccc2c1O/C(=N\O)C(C(=O)Nc1ccc(C)cc1)C2 (configuration not stated) | 52* | nt | nt | 24 | -31 | nt | 33*
Cc1[nH]n(-c2ccccc2)c(=O)c1/C=N/NC(=O)c1ccccc1F | 30* | nt | nt | -44 | 29 | nt | 16
SMILES | IEC-6 tox | APP transl inh | BaF3 parental | KLF5 inhibitor | aSyn UTR inh | Ba/F3 V617F tox | IEC-6 tox confirm
N#Cc1c(F)cccc1NCCCn1ccnc1 | nt | nt | nt | nt | -6 | nt | nt
CC(=O)Oc1ccc(C(=O)O)cc1OC(C)=O | -5 | 4 | -2 | 5 | 18 | -3 | nt
O=C(O)CCCCCCCCc1cn(Cc2ccc(C(=O)c3ccccc3)cc2)nn1 | 72* | nt | nt | -27 | -35 | nt | 24*
COc1ccccc1Oc1cc(-n2nc(C)cc2C)ncn1 | -2 | -18 | 11 | -12 | 11 | 7 | nt
O=c1[nH]n(Cc2ccccc2)c(=O)c2ccccc12 | 31* | -3 | 6 | -6 | -68 | 3 | 38*
C#CCn1cc(/C=N/NC(=O)COc2cccc3cccnc23)c2ccccc21 | 8 | -13 | 9 | -33 | -38 | 4 | nt
Cc1ccn2cc(-c3ccc(O)c(O)c3)nc2c1 | 23* | nt | nt | -58 | 41 | nt | 13
O=C(Nc1cccnc1)c1ccc([N+](=O)[O-])o1 | 76* | nt | nt | -11 | -202 | nt | 2
Cc1ccc(S(=O)(=O)Nc2cccc3cccnc23)cc1 | 32* | 29 | 4 | 12 | 63* | 0 | 100*
CN1/C(=C\C(=O)CSc2cccc[n+]2[O-])C(C)(C)c2ccccc21 | 104* | -9 | 23 | -21 | 13 | 8 | -7
CCOC(=O)C(NC(=O)Nc1ccc(Cl)cn1)(Oc1ccc(F)cc1)C(F)(F)F (configuration not stated) | 25* | -7 | 12 | -3 | -52 | 7 | -4
Cc1ccc(NC(=O)c2ccc(S(=O)(=O)N3CCOCC3)cc2)cc1 | -1 | nt | nt | -8 | -20 | nt | nt
CC(=O)NC1=NN(C(C)=O)C(C)(c2ccccc2)S1 (configuration not stated) | 64* | 49* | 61* | 44 | 5 | 67* | 45*
Cc1[nH]c2ccc(-c3n[nH]c(=S)n3-c3ccccc3)cc2c1C | 49* | -15 | 3 | -32 | 6 | -2 | 32*
Cc1cc(N)n2ncc(-c3ccc(Cl)cc3)c2n1 | 25* | -96 | -2 | -21 | -52 | 1 | 26*
N#CC(C#N)=C(N)CSc1cccc[n+]1[O-] | 24* | -17 | 6 | -19 | -27 | -2 | -3
COc1ccc(CCNC(=O)C2CCC(=O)N(C3CCCCCC3)C2)cc1 (configuration not stated) | 1 | nt | nt | -1 | -2 | nt | nt
COc1cccc(Nc2nc(N)nc(CCl)n2)c1 | 3 | nt | -4 | 20 | -23 | -4 | nt
O=[N+]([O-])c1ccc2c(c1N1CCCCC1)=NC1(CCCCC1)[N+]=2[O-] | -7 | nt | 0 | -21 | -32 | -5 | nt
C/C(=N\NC(=O)CSc1nc2ccccc2s1)c1cccnc1 | -1 | nt | -3 | -15 | 16 | 0 | nt
COc1ccc(CC(=O)Nc2ccccc2NC(=O)Cc2ccc(OC)cc2)cc1 | -2 | nt | nt | -12 | -3 | nt | nt
Cc1ccc(NC(=O)c2nc(S(=O)(=O)Cc3ccccc3C)ncc2Cl)cc1C | 31* | nt | nt | 6 | 39 | nt | 16
Brc1ccc(-c2csc(-c3c[nH]c4ccccc34)n2)cc1 | 2 | -38 | 1 | -22 | -183 | 2 | nt
CCc1ccc(C(CNC(=O)c2ccc3c(=O)n(-c4ccccc4F)c(=S)[nH]c3c2)N(C)C)cc1 (configuration not stated) | 6 | -11 | 12 | -15 | -9 | 4 | nt
